Reference: PubChem BioAssay (EPA / NIEHS)
The source made the active and inactive calls. Rule for the calls: active = hit-call score of the fitted dose curve at least 0.9, where 1 is the maximum; inactive = score below 0.9.

Legend:
Conditions in all cases: mRNA level, 48 h; actives raise or lower the signal
[1] = read-out: Apolipoprotein A-V (APOA5) gene, APOA5 (gene 116519); experiment: LTEA_HepaRG_APOA5: Life Technologies and Expression Analysis (LTEA) Assay for Apolipoprotein A-V (APOA5) gene using HepaRG (AID 2283474)
Summary of the method: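 Differentiated human HepaRG cells were exposed in duplicate for 48 h to eight half-log concentrations from 100 uM in 0.5% DMSO. APOA5 mRNA was quantified by TaqMan qRT-PCR, normalized to ACTB, GAPDH and POLR2A, and fitted bidirectionally against DMSO.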

[2] = read-out: Apoptosis regulator Bcl-2 (Homo sapiens) (UniProt P10415); experiment: LTEA_HepaRG_BCL2: Life Technologies and Expression Analysis (LTEA) Assay for Bcl-2 gene using HepaRG (AID 2283475)
Summary of the method: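 qRT-PCR read-out (Fluidigm TaqMan) of BCL2 transcript, normalised to three housekeeping genes, after 48 h chemical exposure of HepaRG cells; 8-point half-log series, top 100 uM, 0.5% DMSO vehicle. Gain or loss of signal fitted relative to DMSO baseline.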

[3] = read-out: Bcl-2 (BID) gene, BID (gene 637); experiment: LTEA_HepaRG_BID: Life Technologies and Expression Analysis (LTEA) Assay for Bcl-2 (BID) gene using HepaRG (AID 2283476)
Summary of the method: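 HepaRG, 48 h exposure, 8-pt half-log series, top 100 uM, 0.5% DMSO vehicle, duplicates. Readout: BID mRNA by TaqMan qRT-PCR; housekeeping-normalized; bidirectional curve fit vs DMSO baseline.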

Caspase-3 (Homo sapiens) = Caspase-3 (Homo sapiens) (UniProt P42574); experiment: LTEA_HepaRG_CASP3: Life Technologies and Expression Analysis (LTEA) Assay for cysteine-aspartic acid protease (CASP3) using HepaRG (AID 2283477)
Chain of Caspase-3 (Homo sapiens) (P42574 whole entry, looked up): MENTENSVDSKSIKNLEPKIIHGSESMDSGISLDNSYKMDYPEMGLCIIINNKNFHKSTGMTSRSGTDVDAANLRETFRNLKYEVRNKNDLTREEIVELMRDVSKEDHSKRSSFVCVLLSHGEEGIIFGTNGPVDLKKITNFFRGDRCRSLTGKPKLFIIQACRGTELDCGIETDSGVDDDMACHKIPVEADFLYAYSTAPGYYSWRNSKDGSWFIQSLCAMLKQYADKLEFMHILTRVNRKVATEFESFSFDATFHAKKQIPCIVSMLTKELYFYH
Summary of the method: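 Differentiated human HepaRG cells in serum-free induction medium were exposed 48 h to 8-point half-log concentrations from 100 uM (0.5% DMSO vehicle). CASP3 mRNA was measured by qRT-PCR, normalised to ACTB, GAPDH and POLR2A, with bidirectional fitting against DMSO.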

[4] = read-out: Cytochrome P450 (CYP24A1), CYP24A1 (gene 1591); experiment: LTEA_HepaRG_CYP24A1: Life Technologies and Expression Analysis (LTEA) Assay for Cytochrome P450 (CYP24A1) using HepaRG (AID 2283478)
Summary of the method: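 Differentiated HepaRG cells, pre-cultured 48 h, were exposed in duplicate for 48 h in serum-free induction medium to 8 half-log concentrations (top 100 uM, 0.5% DMSO). CYP24A1 mRNA was quantified by TaqMan qRT-PCR, normalized to ACTB/GAPDH/POLR2A, fitted bidirectionally versus DMSO.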

[5] = read-out: Cytochrome P450 (CYP1A2), CYP1A2 (gene 1544); experiment: LTEA_HepaRG_CYP1A2: Life Technologies and Expression Analysis (LTEA) Assay for Cytochrome P450 (CYP1A2) using HepaRG (AID 2283479)
Summary of the method: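 Differentiated human HepaRG cells in serum-free induction medium were exposed in duplicate for 48 h to 8-point half-log concentrations up to 100 uM in 0.5% DMSO. CYP1A2 mRNA measured by qRT-PCR, normalized to ACTB, GAPDH, POLR2A; bidirectional fit vs DMSO.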

[6] = read-out: cysteine-aspartic acid protease (CASP8), CASP8 (gene 841); experiment: LTEA_HepaRG_CASP8: Life Technologies and Expression Analysis (LTEA) Assay for cysteine-aspartic acid protease (CASP8) using HepaRG (AID 2283480)
Summary of the method: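 CASP8 transcript measured by TaqMan qRT-PCR with ACTB/GAPDH/POLR2A normalization, after 48 h chemical exposure of HepaRG cells in serum-free induction medium. Eight concentrations, top 100 uM, half-log steps, 0.5% DMSO vehicle; fits in both directions versus DMSO.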

[7] = read-out: Cytochrome P450 (CYP2B6), CYP2B6 (gene 1555); experiment: LTEA_HepaRG_CYP2B6: Life Technologies and Expression Analysis (LTEA) Assay for Cytochrome P450 (CYP2B6) using HepaRG (AID 2283481)
Summary of the method: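 Differentiated HepaRG cells, serum-free induction medium, exposed 48 h in duplicate to 8-point half-log concentrations from 100 uM in 0.5% DMSO. CYP2B6 mRNA by qRT-PCR, normalized to ACTB, GAPDH, POLR2A; bidirectional fit versus DMSO.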

[8] = read-out: Cytochrome P450 2C19 (Homo sapiens) (UniProt P33261); experiment: LTEA_HepaRG_CYP2C19: Life Technologies and Expression Analysis (LTEA) Assay for CYP2C19 using HepaRG (AID 2283482)
Summary of the method: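 Differentiated human HepaRG cells were exposed for 48 h in serum-free induction medium to 8 concentrations (top 100 uM, half-log steps, 0.5% DMSO). CYP2C19 mRNA was measured by qRT-PCR, normalized to ACTB/GAPDH/POLR2A, and fitted bidirectionally against DMSO.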

CYP2C8 (gene 1558) = experiment: LTEA_HepaRG_CYP2C8: Life Technologies and Expression Analysis (LTEA) Assay for CYP2C8 using HepaRG (AID 2283483)
Summary of the method: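 CYP2C8 expression measured by TaqMan qRT-PCR and normalized to three housekeeping genes. HepaRG cultures were treated for 48 h with an eight-point half-log series topping at 100 uM, vehicle 0.5% DMSO, duplicates; fitted both directions against DMSO.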

Measured: AC50

Chain of Apoptosis regulator Bcl-2 (Homo sapiens) (P10415 whole entry, looked up): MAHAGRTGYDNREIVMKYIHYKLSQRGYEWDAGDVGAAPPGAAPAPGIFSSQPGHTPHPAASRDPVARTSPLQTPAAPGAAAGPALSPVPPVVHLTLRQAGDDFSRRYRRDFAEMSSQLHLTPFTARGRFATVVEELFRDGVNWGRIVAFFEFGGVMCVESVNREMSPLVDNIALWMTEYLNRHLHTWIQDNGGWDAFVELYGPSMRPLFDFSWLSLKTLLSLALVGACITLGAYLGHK
Chain of Cytochrome P450 2C19 (Homo sapiens) (P33261 whole entry, looked up): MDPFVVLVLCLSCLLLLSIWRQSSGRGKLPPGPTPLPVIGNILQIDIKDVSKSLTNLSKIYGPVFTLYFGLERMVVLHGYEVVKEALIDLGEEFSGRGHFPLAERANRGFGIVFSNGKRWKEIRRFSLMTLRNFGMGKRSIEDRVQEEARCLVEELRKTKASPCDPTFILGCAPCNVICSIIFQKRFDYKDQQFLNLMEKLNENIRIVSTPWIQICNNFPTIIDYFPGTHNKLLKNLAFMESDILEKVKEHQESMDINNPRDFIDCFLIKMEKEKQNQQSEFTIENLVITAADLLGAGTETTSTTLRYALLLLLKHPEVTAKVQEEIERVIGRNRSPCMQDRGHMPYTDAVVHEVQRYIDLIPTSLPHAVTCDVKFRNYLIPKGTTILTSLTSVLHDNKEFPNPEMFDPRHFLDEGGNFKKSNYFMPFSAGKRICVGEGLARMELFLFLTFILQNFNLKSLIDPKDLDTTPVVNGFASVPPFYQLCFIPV

CCCCC(CC)COC(=O)c1ccc(C(=O)OCC(CC)CCCC)cc1 (stereo not given)
inactive: all assays above

O=C(O)c1cccc(Oc2ccccc2)c1
active: [5] 30 µM | [7] 34.7 µM | [8] 31.2 µM
inactive: all other assays above

CCCCCCCCCCCCCCCO
inactive: all assays above

Cn1c(=O)c2c(ncn2C)n(C)c1=O
active: [7] 50 µM
inactive: all other assays above

CCOc1cccc(-n2cc(C(=O)N3CCN(c4cc(C(=O)O)c5ccccc5c4)CC3)nc2-c2ccc(C)cc2)c1
inactive: [4]
active: [1] 64.2 µM | [2] 84.5 µM | [3] 80.7 µM | Caspase-3 (Homo sapiens) 82.9 µM | [5] 27.7 µM | [6] 87.9 µM | [7] 26.5 µM | [8] 32.6 µM | CYP2C8 (gene 1558) 25.6 µM

COc1cccc(-c2ccc(/C=C\CN3CCCCCC3)cc2Cl)c1
active: [1] 71.7 µM | [2] 67.4 µM | [5] 69.9 µM | [7] 77.3 µM | [8] 74.9 µM | CYP2C8 (gene 1558) 74.1 µM
inactive: [3] | Caspase-3 (Homo sapiens) | [4] | [6]

Clc1nc(Cl)c(Cl)c(Cl)c1Cl
inactive: all assays above

Cc1ccc(C)c(O)c1
active: [5] 51.2 µM | [7] 51.2 µM
inactive: all other assays above

COC(=O)c1ccccc1O
inactive: all assays above

O=C(NS(=O)(=O)/C=C/c1ccccc1)c1ccc(F)cc1Cl
active: [7] 0.459 µM | [8] 2.51 µM
inactive: all other assays above

CCc1cc(SCc2sc(-c3ccc(C(F)(F)F)cc3)nc2CN2CCN(c3ccc(OC)cc3)CC2)ccc1OCC(=O)O
active: [2] 8.96 µM | [3] 0.206 µM | [6] 15.8 µM | [7] 7.48 µM | [8] 7.52 µM
inactive: [1] | Caspase-3 (Homo sapiens) | [4] | [5] | CYP2C8 (gene 1558)

Cc1[nH]cnc1C[C@H]1CCc2c(C)c3ccccc3n2C1=O
active: [1] 19.6 µM | [2] 24.1 µM | [5] 5.56 µM | [6] 66.7 µM | [7] 29 µM | [8] 30.6 µM | CYP2C8 (gene 1558) 22.9 µM
inactive: [3] | Caspase-3 (Homo sapiens) | [4]

CCOC(=O)COc1ccc2c(c1)CC(NCC(O)c1cccc(Cl)c1)CC2 (stereo not given)
active: [2] 45.8 µM | [7] 0.947 µM
inactive: all other assays above

COc1ccc(/C=C/S(=O)(=O)NC(=O)c2ccc(C)cc2Cl)cc1
active: [7] 89.8 µM
inactive: all other assays above

CC(=O)OC[C@H]1O[C@@](COC(C)=O)(O[C@H]2O[C@H](COC(C)=O)[C@@H](OC(C)=O)[C@H](OC(C)=O)[C@H]2OC(C)=O)[C@@H](OC(C)=O)[C@@H]1OC(C)=O
inactive: all assays above

CCCCCCCCCCCCc1ccccc1
inactive: all assays above

Cc1c(-c2cccnc2)c2ccccc2n1CCCCC(=O)O
active: [5] 50 µM | [7] 35.9 µM
inactive: all other assays above

C=CC(=C)CCC=C(C)C
active: [5] 27.2 µM
inactive: all other assays above

Cc1ccc(S(=O)(=O)O)cc1C
inactive: all assays above

CCCCCCc1ccc(O)cc1O
inactive: all assays above
